# From PubChem BioAssay AID430 (Sanford-Burnham Center for Chemical Genomics, 2006)
# Hit rate of the full screen: of about 63,000 compounds, about 1,100 (1.7%) were called active. Cut-off read from the data, not from the text of the source: active = cytotoxicity above about 50%; inactive = the rest. This excerpt belongs to a sample that is enriched for actives. Entries with a potency or affinity are not part of this list.
# Assay: cytotoxicity in HPDE-C7 cells, cell-based, fluorescence, HTS (AID 430);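 note: cells exposed to compound for 48 hours before viability readout; 0% = vehicle and 100% = reference cytotoxic drug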
# Details: HPDE-C7 pancreatic duct cells viability, at 10 µM, stronger effect = higher value
row,Structure (SMILES),cytotoxicity
1,Cc1cc(N2C(=O)C3C4C=CC(C4)C3C2=O)no1 (stereo not given),-1% (inactive)
2,CCSc1nnc(NC(=O)NC(CC)(C(F)(F)F)C(F)(F)F)s1,14.7% (inactive)
3,CCC(C)Oc1cccc(C(=O)Nc2ccccc2N2CCOCC2)c1 (stereo not given),1.7% (inactive)
4,CCn1c(SCC(=O)Nc2cccc(C)c2)nc2c(c1=O)SC(C)C2 (stereo not given),3.7% (inactive)
5,N#Cc1nc(Cc2cccc3ccccc23)oc1NCc1ccco1,58.4% (active)
6,Cc1ccc(C(=O)CSC2=C(C#N)C(c3ccco3)CC(=O)N2)c(C)c1 (stereo not given),-3% (inactive)
7,COc1ccc(C(C#N)N2CCCCCC2)cc1OC (stereo not given),2.4% (inactive)
8,COc1cccc(CNC(=O)c2nnn(CC(=O)Nc3ccc(C)c(C)c3)c2N)c1,0.7% (inactive)
9,COc1ccccc1-c1cc(C(F)(F)F)nc(S(=O)(=O)CCCC(=O)Nc2cc(C)on2)n1,38.2% (inactive)
10,COc1ccc(S(=O)(=O)N2CCCC2C(=O)Nn2cnnc2)cc1 (stereo not given),-10.2% (inactive)
11,O=C(Nc1ccc(F)cc1)N1CCN(C/C=C/c2ccccc2)CC1,11.6% (inactive)
12,Cc1ccccc1NC(=O)c1nc[nH]c1C(=O)NCc1ccccc1,-22.2% (inactive)
13,CCN(CC)S(=O)(=O)c1cccc(C(=O)N2CCCCC2)c1,1.9% (inactive)
14,COc1cc(/C=C/C2=NC(=O)C(C)(C)O2)ccc1O,53.4% (active)
15,CCN(C(=O)CSc1nnc(Cn2nnc3ccccc32)o1)c1nc(-c2ccccc2)cs1,-7.6% (inactive)
16,COc1ccc(NC(=O)Cn2cnc3c(cnn3-c3ccc(C)c(C)c3)c2=O)c(OC)c1,-1.2% (inactive)
17,CCCc1cc(=O)[nH]c(SC(CC)C(=O)Nc2ccccc2C#N)n1 (stereo not given),-23.8% (inactive)
18,COc1cccc(CNC(=O)c2cc3oc4ccccc4c3n2C)c1OC,53.5% (active)
19,CCOC(=O)c1cccc(NC(=O)CSc2nnc(-c3cccnc3)n2CC)c1,-5.8% (inactive)
20,CC1(C)CC(=O)C2=C(C1)N(CCN1CCOCC1)C1=C(C(=O)CC(C)(C)C1)C2c1cccc(Cl)c1,3.8% (inactive)
21,OC(CCN1CCCC1)(c1ccccc1)C1CCCCC1 (stereo not given),8.5% (inactive)
22,O=C(C1CCN(Cc2ccc(F)cc2)CC1)N(CCO)Cc1ccccc1,2.8% (inactive)
23,O=C(c1ccco1)N(CCCN1CCOCC1)c1nc(-c2ccc(F)cc2)cs1,11.3% (inactive)
24,CC(=O)c1ccc(C(=O)Nc2nnc(-c3ccc(Cl)cc3)o2)cc1,66.8% (active)
25,CCCCCn1c(N)c(C#N)c2nc3ccccc3nc21,3.3% (inactive)
